Measurements as given in the supplement of paper PMC4683952.
Where a name gives a salt, the structure may show the parent alone. In all, about 1,200 compounds went through this assay and about 50 (4%) showed activity. The entries come from a sample that favours actives as a whole. Values without a mark were called inactive. No stated cut-off is given here; in the data, all actives reach 1.3 or more but so do some inactives.

Test system: Lgr5 (MarsCy1-Lgr5-EGFP, U2OS)
Experiment: cell-surface Lgr5 expression (SCi1 fluorescence, background-subtracted) relative to WT DMSO (fold of DMSO control); higher = more Lgr5 at the plasma membrane, active = hit call of the paper
Conditions: U2OS MarsCy1-Lgr5-EGFP stable; treatment time: overnight; 16 µM; library: Johns Hopkins Clinical Compound Library

Compound	cell-surface Lgr5 expression
COC(=O)[C@H](Cc1ccccc1)NC(=O)[C@@H](N)CC(=O)O [Aspartame]	0.834
C[C@H](CCC(=O)O)[C@H]1CC[C@H]2[C@@H]3[C@@H](O)C[C@@H]4C[C@H](O)CC[C@]4(C)[C@H]3CC[C@]12C [Ursodiol (Ursodeoxycholic acid)]	0.801
Nc1nc2[nH]cnc2c(=S)[nH]1 [Thioguanine (2-amino,6-mercaptopurine)]	0.849
S=c1[nH]cnc2nc[nH]c12 [6-Mercaptopurine monohydrate]	1.67 (active)
COc1ccc(CN2CCN(C(c3ccc(F)cc3)c3ccc(F)cc3)CC2)c(OC)c1OC [Lomerizine HCl]	1.15
O=C[O-].[Na+] [Sodium formate]	0.903
C=N[C@@H](C(=O)N[C@@H]1C(=O)N2[C@@H]1SC(C)(C)[C@@H]2C(=O)O)c1ccccc1 [Metampicillin]	0.953
N.N.O=S(=O)(O)O [Ammonium sulfate]	0.987
COc1ccc2cc3[n+](cc2c1OC)CCc1cc2c(cc1-3)OCO2 [Berberine]	1.64 (active)
COc1ccc2cc3[n+](cc2c1OC)CCc1cc2c(cc1-3)OCO2 [Berberine bisulfate]	1.47
O.O.O.O.O.O.[Cl-].[Cl-].[Sr+2] [Strontium chloride hexahydrate]	1.29
COc1cccc2c1C(=O)c1c(O)c3c(c(O)c1C2=O)C[C@@](O)(C(=O)CO)C[C@@H]3O[C@H]1C[C@H](N)[C@H](O)[C@H](C)O1 [Doxorubicin]	0.634
O=C(Nc1ccc(Cl)cc1)Nc1ccc(Cl)c(Cl)c1 [Trilocarban (3,4,4'-Trichlorocarbanilide, 99%)]	0.931
COc1ccccc1OCC(O)CO (stereo not given) [Guaifenesin]	1.27
C=CCOc1ccccc1OCC(O)CNC(C)C (stereo not given) [Oxprenolol]	1.42 (active)
CC(C)NCC(O)COc1cccc2ccccc12 (stereo not given) [Propranolol]	1.07
COc1ccccc1OCC(O)CO (stereo not given) [Guaifenesen (Guaiacol glyceryl ether)]	1.11
COC(=O)CCc1ccc(OCC(O)CNC(C)C)cc1 (stereo not given) [Esmolol]	1.29
Nc1nc(O)c2ncn(CCC(CO)CO)c2n1 [Penciclovir]	0.791
CC(=O)[O-].CC(=O)[O-].[Mg+2] [Magnesium acetate]	0.917
CN(C(=O)C(Cl)Cl)c1ccc(OC(=O)c2ccco2)cc1 [Diloxanide furoate]	1.05
CC1(C)S[C@@H]2[C@H](NC(=O)C3(N)CCCCC3)C(=O)N2[C@H]1C(=O)O [Cyclacillin]	0.994

Compound	cell-surface Lgr5 expression
CC(=O)N(O)CCCCCNC(=O)CCC(=O)N(O)CCCCCNC(=O)CCC(=O)N(O)CCCCCN [Deferoxamine mesylate]	0.865
CCCN(CCC)S(=O)(=O)c1ccc(C(=O)O)cc1 [Probenecid]	1.01
Nc1ccc(C(=O)O)cc1 [4-Aminobenzoic acid, sodium salt,99%]	0.905
NS(=O)(=O)c1ccc(C(=O)O)cc1 [Carzenide (4-Carboxybenzenesulfonamide, 97%)]	1.3 (active)
Oc1c(I)cc(Cl)c2cccnc12 [Clioquinol]	1.18
CCCCCCN(C)C [N,N-Dimethylhexylamine]	1.05
O=NN(CCCl)C(=O)NC1CCCCC1 [Lomustine]	1.37
CCC(=O)O[C@H]1[C@H](O[C@@H]2[C@@H](C)[C@H](O[C@H]3C[C@@](C)(OC)[C@@H](O)[C@H](C)O3)[C@@H](C)C(=O)O[C@H](CC)[C@@](C)(O)[C@H](O)[C@@H](C)C(=O)[C@H](C)C[C@@]2(C)O)O[C@H](C)C[C@@H]1N(C)C [Erythromycin estolate]	0.567
CCOc1ccc2nc(S(N)(=O)=O)sc2c1 [Ethoxzolamide (6-Ethoxy-2-benzothiazolesulfonamide)]	1.15
CCN1CCCC1CNC(=O)c1cc(S(N)(=O)=O)ccc1OC (racemic) [Sulpiride (+/-)-]	1.07
CCc1cc(Cl)c(OC)c(C(=O)NC[C@@H]2CCCN2CC)c1O [Eticlopride hydrochloride (S)]	1.52 (active)
O=C([O-])C(=O)[O-].O=C([O-])C(=O)[O-].O=C([O-])C(=O)[O-].[Ce+3].[Ce+3] [Cerium oxalate]	1.08
COC(=O)c1ccc(O)c2nc3c(C=O)c(O)cc(O)c3nc12 [Lomofungin]	0.884
COc1ccnc(C[S+]([O-])c2nc3cc(OC(F)F)ccc3[nH]2)c1OC (stereo not given) [Pantoprazole]	1.01
OC(CCCN1CCC(O)(c2ccc(Cl)cc2)CC1)c1ccc(F)cc1 (stereo not given) [Haloperidol metabolite II]	1.18
CCCCCCCCCCCCCCc1ccc(S(=O)(=O)O)cc1.OCl [Oxychlorosene]	0.635
C[C@H]1C[C@H]2[C@@H]3CCC4=CC(=O)C=C[C@]4(C)[C@@]3(F)[C@@H](O)C[C@]2(C)[C@@]1(O)C(=O)COP(=O)(O)O [Betamethasone sodium phosphate]	1.35 (active)
C[C@@H]1C[C@H]2[C@@H]3CCC4=CC(=O)C=C[C@]4(C)[C@@]3(F)[C@@H](O)C[C@]2(C)[C@@]1(O)C(=O)COP(=O)(O)O	1.26
C[C@H]1C[C@H]2[C@@H]3CCC4=CC(=O)C=C[C@]4(C)[C@@]3(F)[C@@H](O)C[C@]2(C)[C@@]1(O)C(=O)CO	1.45 (active)
CC(=O)OCC(=O)[C@@]1(O)[C@@H](C)C[C@H]2[C@@H]3CCC4=CC(=O)C=C[C@]4(C)[C@@]3(F)[C@@H](O)C[C@@]21C	1.59 (active)
C[C@@H]1C[C@H]2[C@@H]3CCC4=CC(=O)C=C[C@]4(C)[C@@]3(F)[C@@H](O)C[C@]2(C)[C@H]1C(=O)CO	1.41
C[C@H]1C[C@H]2[C@@H]3CCC4=CC(=O)C=C[C@]4(C)[C@@]3(Cl)[C@@H](O)C[C@]2(C)[C@@]1(O)C(=O)CO [Beclomethasone]	1.36 (active)

Compound	cell-surface Lgr5 expression
CC(=O)OCC(=O)[C@@]1(O)[C@@H](C)C[C@H]2[C@@H]3CCC4=CC(=O)C=C[C@]4(C)[C@@]3(F)[C@@H](O)C[C@@]21C [Betamethasone 21-acetate]	1.53 (active)
O=P([O-])([O-])O.[K+].[K+] [Potassium phosphate dibasic]	1.09
O.O.O.O.O.O.[Br-].[Br-].[Sr+2] [Strontium bromide hexahydrate]	0.469
Nc1ccc2cc3ccc(N)cc3nc2c1 [Proflavine hemisulfate salt hydrate, powder]	1.06
CCCCCCCCCCCCCCCCCC(=O)[O-].CCCCCCCCCCCCCCCCCC(=O)[O-].[Zn+2] [Zinc stearate]	0.658
C=CC[N+]1([C@H]2C[C@H]3[C@@H]4CC[C@H]5C[C@H](O)[C@@H](N6CCOCC6)C[C@]5(C)[C@H]4CC[C@]3(C)[C@H]2OC(C)=O)CCCC1 [Rocuronium bromide (Zemuron)]	1.2
CCCCC(C)(O)C/C=C/[C@H]1[C@H](O)CC(=O)[C@@H]1CCCCCCC(=O)OC (mixture of isomers) [Misoprostol]	1.07
O=C(Cc1cccs1)N[C@@H]1C(=O)N2C(C(=O)O)=C(/C=C/c3ccc([N+](=O)[O-])cc3[N+](=O)[O-])CS[C@H]12 [Nitrocefin]	0.867
CCOC(C)OCC [Acetal]	1.06
CC(=O)O[C@]1(C(C)=O)CC[C@H]2[C@@H]3C=C(C)C4=CC(=O)CC[C@]4(C)[C@H]3CC[C@@]21C [Megestrol Acetate]	1.29
CC(=O)O[C@]1(C(C)=O)CC[C@H]2[C@@H]3C=C(Cl)C4=CC(=O)CC[C@]4(C)[C@H]3CC[C@@]21C [Chlormadinone acetate]	1.09
C=C1C[C@H]2[C@@H]3C=C(C)C4=CC(=O)CC[C@]4(C)[C@H]3CC[C@]2(C)[C@@]1(OC(C)=O)C(C)=O [Melengestrol acetate]	1.58 (active)
CO[C@H]1C=CO[C@@]2(C)Oc3c(C)c(O)c4c(O)c(c(C=O)c(O)c4c3C2=O)NC(=O)C(C)=CC=C[C@H](C)[C@H](O)[C@@H](C)[C@@H](O)[C@@H](C)[C@H](OC(C)=O)[C@@H]1C [3-formyl Rifamycin]	1.12
O=C([O-])[O-].[Ca+2] [Calcium carbonate]	0.936
COC(=O)Nc1nc2cc([S+]([O-])c3ccccc3)ccc2[nH]1 (stereo not given) [Oxfendazole]	1.18
O=[N+]([O-])c1ccc(O)cc1 [4-Nitrophenol]	1.17
[Na+].[OH-] [Sodium hydroxide]	0.75
COc1ccc2cc(CCC(C)=O)ccc2c1 [Nabumetone]	1.32 (active)
COc1ccc2cc([C@H](C)C(=O)O)ccc2c1 [Naproxen (s-6-methoxy methyl 2-naphthalene acetic acid)]	0.783
COc1ccc2cc([C@H](C)C(=O)O)ccc2c1 [Naproxen sodium]	1.03
COc1ccc(C(=O)c2ccccc2O)c(O)c1 [Dioxybenzone (2,2'-Dihydroxy-4-methoxybenzophenone)]	0.985
